Source: PubChem (National Center for Advancing Translational Sciences (NCATS))
The list is not random: actives were taken first. Their share in the collection is about 13%.
FMDV inh – blocks foot and mouth disease virus. FMDV antiviral cell-based qHTS. Potency, µM (titrated, usually from 57.9 µM), for inactives: at the top dose activity change, negative = inhibition, most hits filed as inhibitors. 410,000 compounds, 1.2% hits; calls by dose curve; tested in HEK293T cells; further: read-out not given here; potency means the concentration at half of the fitted maximal effect; on the % scale 0 is the no-effect control and ±100 the full control effect; nearly all actives have a fitted effect of over 45% in size
Shiga toxin inh – Shiga toxin inhibition | inhibition, % at 38.7 µM | 290,000 compounds, 9.2% hits | Vero cells, Shiga toxin protein synthesis inhibition reporter; in the data active means inhibition mostly above about 28%, no sharp cut-off; inactive means mostly below about 43%; further: 0% is about no effect
HCV inhibitor – blocks hepatitis C virus. Potency, µM (top dose mostly 41.8 µM), without a hit: top-dose activity change, negative = inhibition, most hits filed as inhibitors. Huh7.5.1 HCVcc-Cre infection, luciferase reporter, 44 h. 340,000 compounds, 3.4% hits. AID 651820; active means well fitted inhibition curve with a large enough effect; inconclusive means small, poorly fitted or top-dose-only effect, or another doubt; inactive means no such curve, though single readings can be large or run the other way; further: potency means the concentration at half of the fitted maximal effect; on the % scale 0 is the no-effect control and ±100 the full control effect
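Compounds are dispensed onto cells plated 4 h earlier at 1,000 per well, with HCVcc-Cre virus (about 0.5 moi) added next. Following 44 h of culture, luminescent signal is measured for 15 sec after 15 min with substrate at room temperature.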
Marburg entry inh – Marburg virus entry inhibition. 300,000 compounds, 1.8% hits. Marburg virus pseudotyped entry inhibition, cell reporter. Potency, µM (doses to about 37.8 µM), inactives show at the top dose activity change, negative = inhibition, actives largely listed as inhibitors. AID 540276; calls by dose curve; tested in HEK293 cells; further: potency means the concentration at half of the fitted maximal effect; on the % scale 0 is the no-effect control and ±100 the full control effect
CHX counter – affects cycloheximide protein synthesis inhibition readout, counter-screen; max response, %; AID 2314; 300,000 compounds, 12% hits; cell reporter, cycloheximide protein synthesis inhibition counterscreen; in the data active means max response mostly above about 13%, no sharp cut-off; inactive means mostly below about 14%; further: read at 38.3 µM for the half of the compounds with a filed dose; 0% is about no effect
LASV entry inh – inhibitors of Lassa virus binding or cell entry | Lassa virus pseudotype entry inhibition, cell reporter | Potency, µM (highest dose often 37.9 µM), without a hit: at the top dose activity change, negative = inhibition, hits mostly inhibitors | 300,000 compounds, 1.2% hits; calls by dose curve; tested in HEK293 cells; further: potency means the concentration at half of the fitted maximal effect; on the % scale 0 is the no-effect control and ±100 the full control effect; nearly all actives have a fitted effect of over 50% in size
The depositor's hits bear a star; i = inactive; u = inconclusive; x = not tested or not shown; ! = not active in a repeat; [ ] = remark or other dose.

SMILES | FMDV inh | Shiga toxin inh | HCV inhibitor | Marburg entry inh | CHX counter | LASV entry inh
COc1ccc(NC(=O)CCNC(=O)c2ccco2)c(OC)c1 | 7.0% | 16.6 | 1.2% | 2.0%[46.1 µM] | 28.3* | 1.0%[46.1 µM]
CC(=O)c1cccc(NC(=O)c2ccc3c(c2)c(C)c(C)n3Cc2ccc(Cl)cc2)c1 | -11.9% | x | x | x | x | -0.8%[46.1 µM]
Cc1cc(C)cc(Nc2cc(C)nc3nncn23)c1 | 4.5% | x | x | 6.2%[46.1 µM] | x | -6.4%[46.1 µM]
O=C(c1ccc(=O)[nH]n1)N1CCN(S(=O)(=O)c2ccccc2F)CC1 | 0.0% | x | 4.3% | x | x | x
O=C(c1ccccc1)c1ccc2c(c1)OCCOCCOCCOCCO2 | -7.9% | 21.9 | 4.4% | x | 8.4 | x
Cc1ccc2c(c1)NC(=O)C(CC(=O)NCCN(CC(C)C)CC(C)C)O2 (centres undefined) | -14.4% | 11.7 | 14.2% | x | -1.4 | x
COc1ccc(/C=C(\NC(=O)c2ccc(C)cc2)C(=O)Nc2ccc(C(=O)O)cc2)cc1 | 30.8% | 26.3 | 2.5% | -8.5% | 30.9* | 3.0%
COCCNC(=O)CCCn1c(=O)c2cc(OC)c(OC)cc2n(CC(=O)Nc2ccc(C)c(F)c2)c1=O | 4.6% | 0.8 | u | x | -2.6 | x
CCN(CC)S(=O)(=O)c1ccc(Oc2ccccc2OC)cc1 | -8.2% | 16.7 | u | x | -3.5 | x
NC(Cc1nc2ccccc2[nH]1)c1ccc(Cl)cc1 (centres undefined) | 40.5% | 80.7* | 21.3% | u | 45.1* | u
COc1ccc(N/C=C/C(=O)c2ccc(Oc3ncccn3)cc2)cc1 | 22.1% | 10.9 | 11.9% | 9.5% | 10.2 | -22.5%
CC(=O)Nc1cccc(-c2csc(Nc3ncccn3)n2)c1 | x | 91.2* | x | x | 43.0* | x
CCn1cc(Br)c(C(=O)Nc2ccc(OC)cc2)n1 | x | 30.1 | 6.8% | 11.2% | 21.3* | u
CC(C)(C)C(=O)COC(=O)c1cc2ccccc2cc1O | 40.6% | 38.7 | 6.8% | 19.3% | 25.3* | 7.3%
Cn1c(C(=O)N2COCC2(C)C)cc2c(=O)n3ccccc3nc21 | 30.1% | 74.8* | -1.8% | 9.8% | 35.0* | 13.0%
O=C(O)C1CSC(c2coc3ccccc3c2=O)N1 (centres undefined) | -11.5% | 12.6 | 10.3% | -5.6% | 13.9* | 14.2%
C=CCNC(=O)c1cc(=O)c2ccccc2o1 | x | -8.2 | 9.7% | -1.0% | -1.3 | 8.1%
CC(CC(=O)Nc1nc2ccccc2[nH]1)c1ccccc1 (centres undefined) | 0.0% | 84.4* | u | u | 45.6* | u
CN1CCCNc2nc3ccccc3nc21 | 39.3% | 84.0* | 13.3% | x | 35.1* | x
CCS(=O)(=O)N1N=C(c2cccs2)CC1c1cc2cc(C)ccc2nc1Cl (centres undefined) | 51.6% | 57.6 | u | x | 31.5* | x
COc1ccc(C2NC(=O)NC(C)=C2C(=O)OC2CCCCC2)cc1OC (centres undefined) | -22.5% | -4.3 | -0.5% | -0.3%[46.1 µM] | -2.0 | u
COc1ccc(OC)c(NC(=O)c2cc(OC(C)=O)cc(C(=O)Nc3cc(OC)ccc3OC)c2)c1 | 28.2µM* | x | u | x | -3.5 | x
Cc1nn(C(C)C(=O)NCc2ccc(OC(C)C)cc2)c(=O)c2c1sc1ccccc12 (centres undefined) | 1.7% | x | x | 27.4%[46.1 µM] | x | -8.6%[46.1 µM]
Cc1cccc(N(CC(=O)NCCSCc2ccc(Cl)cc2)S(C)(=O)=O)c1C | 0.0% | x | x | u | x | 12.6µM*
CC(C)NC(=O)CSc1nnc(-c2ccco2)n1N | 12.9% | -2.9 | 21.4% | 1.6% | 9.0 | 21.3%
SMILES | FMDV inh | Shiga toxin inh | HCV inhibitor | Marburg entry inh | CHX counter | LASV entry inh
CC(=O)c1cccc(NC(=O)c2cc(-c3ccc4c(c3)OCCO4)on2)c1 | -46.4% | x | x | 20.2%[46.1 µM] | x | 7.1%[46.1 µM]
O=C(COC(=O)CCSc1ccc(Cl)cc1)Nc1ccc(F)cc1 | 5.4% | 10.3 | 11.9% | -1.3% | 0.9 | 26.5%
Cc1cc(C(=O)N/N=C/c2ccc(OC(=O)c3ccccc3Br)cc2)n[nH]1 | -0.9% | 28.7 | -10.7% | u | 11.2 | -11.4%
CSc1nc2ccc(NC(=O)NC(=O)c3c(F)cccc3F)cc2s1 | 29.1% | 19.9 | 0.0% | -24.7% | 16.9* | -3.2%
CC1CC(C)CN(C(=O)COC(=O)C2CCN(S(=O)(=O)c3ccc4c(c3)OCCO4)CC2)C1 (centres undefined) | -13.5% | x | 0.2% | u | x | u
CN1CCN(C(=O)CCCN2C(=O)/C(=C/c3cccc(Br)c3)SC2=S)CC1 | -7.0% | -3.3 | 6.31µM* | 10µM* | -2.3 | u
NC(=O)c1ccccc1N/C=C/C(=O)c1ccccc1 | 7.8% | 56.4* | u | 11.1% | 47.3* | -1.8%
Cc1c(C(=O)c2ccc3c(c2)OCO3)ccc2c1OCO2 | 18.3% | x | -4.8% | -19.9% | x | 2.4%[46.1 µM]
COC(=O)c1ccc(NC(=S)NCCc2ccccc2)cc1 | 25.1% | -3.4 | -6.6% | -23.3% | -0.7 | -2.6%
CN1CCc2c(sc(NC(=O)c3ccc4ccccc4c3)c2C(N)=O)C1 | x | 91.8* | x | x | 48.8* | x
O=C1CSC(c2ccc(Cl)c(Cl)c2)N1c1nccs1 (centres undefined) | -21.2% | x | 14.4% | x | x | x
O=C(c1cc(C(F)(F)F)cc(C(F)(F)F)c1)N1CCC[C@@]2(CCN(Cc3nccs3)C2)C1 | -15.0% | x | x | x | x | x
N/C(=N\OC(=O)c1cc(-c2ccccc2)nc2ccccc12)c1ccccn1 | -25.0% | -10.6 | u | x | 5.3 | x
Cc1ccc(-c2cc(C(=O)N3CCCCC3)c3ccccc3n2)cc1C | 15.2% | 33.1 | u | x | 22.8* | x
CCNc1nc(Oc2ccc(=O)n(-c3ccccc3)n2)nc(N2CCOCC2)n1 | u | 11.6 | 10.4% | 12.8% | -2.3 | -20.4%
COCCN(C(=O)CN1CCCc2ccccc21)c1c(N)n(Cc2ccccc2)c(=O)[nH]c1=O | -15.1% | 10.3 | 3.1% | 26.2% | -2.4 | -8.3%
COc1ccc(-c2cc(=O)c3ccccc3o2)cc1 | 25.6% | 51.6* | u | x | 18.8* | x
Cc1ccc(-n2c(=O)c3c(c4cc(C)ccc4n3C)n(CC(=O)NCc3ccccc3Cl)c2=O)cc1 | -4.9% | x | x | -0.8%[46.1 µM] | x | -1.4%[46.1 µM]
Cc1ccccc1OCCCn1c(=O)sc2ccccc21 | 29.9% | 105.5* | u | -15.1%[46.1 µM] | 65.9* | 12.4%
Cc1ccc(Cc2cnc(NC(=O)C3=NCCN3)s2)cc1 | x | 40.1 | x | x | 4.3 | x
O=C(OCC#CCSc1nnc(-c2ccc(Br)cc2)o1)c1ccco1 | 17.0% | 47.3* | u | -6.7% | 18.9* | 9.0%
COc1cc2c(cc1OC)CN(S(=O)(=O)c1ccc3c(c1)OCCO3)CC2 | -22.5% | 21.0 | -19.9% | -24.4% | -1.0 | -23.3%
O=c1cc(-c2ccc(O)cc2)oc2ccc(O)cc12 | 27.3% | 54.1* | 31.6µM* | -17.4%[46.1 µM] | 54.5* | u
CCc1c(C)sc(NC(=O)c2ccoc2C)c1C(N)=O | -4.8% | 11.6 | -7.5% | -12.2% | 21.5* | 5.5%
COc1ccc(/C=C2\N=C3CCCCCN3C2=O)cc1 | 48.4% | 76.2* | 0.4% | u | 41.4* | u
COc1cccc(NC(=O)/C=C/c2ccccc2[N+](=O)[O-])c1 | 25.7% | 74.2* | u | -23.3% | 61.0* | u
CNCCCOc1ccc2c(c1)CCC2 | -19.2% | 76.5 | -13.6% | u | 21.3* | -1.4%[46.1 µM]
COC(=O)c1cccc(NC(=O)/C=C/c2ccc3c(c2)OCO3)c1 | -2.8% | 21.3* | u | u | 42.7* | 11.2µM*
